Results reported in PubChem BioAssay (NCATS).
Results filed as inconclusive are left out. The source made the active and inactive calls. Unless noted, calls follow the shape of the dose curve; as a rule, active = well fitted curve in either direction with a large enough effect (not every such curve was filed as active); inconclusive = small, poorly fitted or top-dose-only effect, or another doubt; inactive = flat fitted curve, though single readings scatter.

Legend:
[1] = Cell Viability - BJ (AID 421; calls by dose curve;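 also: potency is read from the fitted curve at half-maximal effect; cells exposed to compound for 40 hours at 37 °C before readout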); settings: BJ fibroblast viability, qHTS
Method in brief: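 Luminescent ATP signal (CellTiter-Glo, 20 min at room temperature) served as the read-out of viable BJ cells after 40 hours of compound treatment. Responses were scaled between DMSO and 100 uM tamoxifen, and AC50 values were obtained by Hill modeling.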

[2] = Cell Viability - Jurkat (AID 426;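 active = dose-dependent loss of cell ATP signal giving a full or clear fitted curve, ranked by lower potency value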;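 also: potency is read from the fitted curve at half-maximal effect; cells exposed to compound for 40 hours at 37 °C before ATP read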); settings: qHTS
Method in brief: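 Cytotoxicity was scored as loss of cellular ATP, measured by luciferase-based luminescence, in Jurkat clone E6-1 cells after 40 h compound treatment; tamoxifen and doxorubicin served as positive controls.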

[3] = Cell Viability - Hek293 (AID 427;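 active = compounds whose dose-response curve shows a full or clear partial loss of cell viability, called from curve shape rather than a numeric limit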;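 also: potency is read from the fitted curve at half-maximal effect; cells exposed to compound for 40 hours at 37 °C before reading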); settings: qHTS
From the text: NIH Chemical Genomics Center [NCGC]
NIH Molecular Libraries Screening Centers Network [MLSCN]
National Institutes of Environmental Health Sciences [NIEHS]
National Toxicology Program [NTP]
We have developed a 1536-well cell-based assay for quantitative high throughput screening (qHTS) against a number of cell lines to determine in vitro cytotoxicity of small molecules. This particular assay uses the Hek 293 cell line which is derived from human embryonic kidney cells (transformed with adenovirus).
NCGC Assay Protocol Summary:
The CellTiter-Glo luminescent cell viability assay (Promega) is a homogeneous method to measure the number of viable cells in culture. The end point readout of this assay is based on quantitation of intracellular ATP, an indicator of metabolic activity, using the luciferase reaction. […]
Using the CellTiter-Glo luminescent cell viability assay, the amount of cellular ATP was measured in the Hek293 cell line with complete culture medium following compound treatment for 40 hours. […] Library compounds were measured for their ability to cause acute toxicity in the cell line, as reflected by a decrease in intracellular ATP levels, in a concentration-dependent manner. […] AC50 values were determined from concentration-response data modeled with the standard Hill equation. […]
8. Detection; Luminescence; Viewlux plate reader […]

[4] = Cell Viability - HepG2 (AID 433; calls by dose curve;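 also: potency is read from the fitted curve at half-maximal effect; potency for ATP loss meaning cytotoxicity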); settings: qHTS
Method in brief: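 Cytotoxicity read as ATP loss (CellTiter-Glo luminescence) after 40 hr compound exposure of HepG2, 1500 cells/well, 37 °C. AC50 by Hill equation; 0% set by DMSO, 100% inhibition by 100 uM tamoxifen.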

[5] = Cell Viability - MRC5 (AID 434; calls by dose curve;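 also: potency is read from the fitted curve at half-maximal effect; cells exposed to compound for 40 hours at 37 °C; potency reflects cytotoxicity seen as loss of intracellular ATP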); settings: MRC5 lung fibroblast viability, qHTS
Method in brief: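 AC50 values come from Hill-equation fits of intracellular ATP loss, measured by CellTiter-Glo luminescence. Normal lung fibroblasts (MRC5) had 40 hr compound treatment at 37 C, normalized between DMSO and 100 uM tamoxifen.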

[6] = Cell Viability - SK-N-SH (AID 435; calls by dose curve; also: potency is read from the fitted curve at half-maximal effect); settings: SK-N-SH neuroblastoma cell viability qHTS
Method in brief: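 qHTS cytotoxicity: CellTiter-Glo ATP luminescence after 40 h compound exposure of human neuroblastoma SK-N-SH cells at 37 °C. AC50 derived by Hill-equation fitting, with DMSO as basal and 100 uM tamoxifen as full inhibition.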

[7] = AP1 Signaling Pathway (AID 357); settings: ME-180 AP-1-bla reporter, EGF-induced, beta-lactamase ratio, 5 h; series mostly up to 38 µM;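 also: ME-180 reporter cells stimulated with EGF at its EC50 level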
Method in brief: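 In this screen, ME-180 cells in Opti-MEM with 0.5% dialyzed FBS received EC50 EGF and compound titrations for 5 h. AP-1 reporter beta-lactamase was detected via CCF4 ratio, giving AC50 for positive and negative modulators.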

[8] = target: Cytochrome P450 1A2 (Homo sapiens) (UniProt P05177); experiment: p450-cyp1a2 (AID 410; calls by dose curve); settings: recombinant CYP1A2, luciferin-ME demethylation, luminescence; series mostly up to 57 µM
Chain of Cytochrome P450 1A2 (Homo sapiens) (P05177 whole entry, looked up): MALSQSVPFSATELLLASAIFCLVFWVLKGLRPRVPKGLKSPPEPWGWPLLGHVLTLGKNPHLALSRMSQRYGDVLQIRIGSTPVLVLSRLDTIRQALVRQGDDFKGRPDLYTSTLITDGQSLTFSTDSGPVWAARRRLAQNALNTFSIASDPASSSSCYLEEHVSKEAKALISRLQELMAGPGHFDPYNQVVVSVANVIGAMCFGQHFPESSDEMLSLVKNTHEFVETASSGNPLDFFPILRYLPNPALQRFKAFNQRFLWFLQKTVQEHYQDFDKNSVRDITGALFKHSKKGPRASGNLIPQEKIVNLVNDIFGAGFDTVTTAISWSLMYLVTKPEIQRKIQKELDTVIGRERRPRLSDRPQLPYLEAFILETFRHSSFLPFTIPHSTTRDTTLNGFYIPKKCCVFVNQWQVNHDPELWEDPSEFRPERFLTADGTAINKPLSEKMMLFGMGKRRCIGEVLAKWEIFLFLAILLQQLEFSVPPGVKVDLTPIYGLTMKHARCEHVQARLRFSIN
Method in brief: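 Read-out is luminescence from luciferin produced by CYP1A2 demethylation of Luciferin-ME (100uM, at Km). Detection reagent stopped the 60 min NADPH-dependent reaction; signals were normalized to 57 uM furafylline.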

[9] = NFAT Signaling Pathway (AID 444); settings: Jurkat NFAT-bla M1, carbachol, beta-lactamase ratio, 5 h; series mostly up to 17.2 µM;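 also: carbachol stimulus at about its EC50 of 1 µM final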
Method in brief: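 Read-out: CCF4 FRET ratio (460 nm/530 nm) after 1 h RT dye loading, used for %activity and AC50 from titration series. Cells: Jurkat NFAT-β-lactamase/M1 line, treated with compound plus 1 uM carbachol for 5 h, 37 °C.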

[10] = Stat Signaling Pathway (AID 446); settings: ME-180 (cervical carcinoma) SIE beta-lactamase reporter, IL-6 stimulated, 5 h; series mostly up to 17.2 µM;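 also: ME-180 cervical cancer cells given 40 pM IL-6 alongside compound; SIE-controlled beta-lactamase reporter measured as 460/530 nm FRET emission ratio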
Method in brief: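 Compound effects on IL-6-induced STAT reporter activity were measured in ME-180 cells. After overnight culture, cells were co-treated with 40 pM IL-6 for 5 hrs before beta-lactamase substrate loading at room temperature.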

Measured: Potency

COc1ccc(CCC(=O)c2c(O)cc(O[C@@H]3O[C@H](CO)[C@@H](O)[C@H](O)[C@H]3O[C@@H]3O[C@@H](C)[C@H](O)[C@@H](O)[C@H]3O)cc2O)cc1O
inactive: [1] > 92 µM | [2] > 92 µM | [3] > 92 µM | [4] > 92 µM | [5] > 92 µM | [6] > 92 µM

C=C1C[C@]23C[C@@]1(O)CC[C@H]2[C@@]12C=C[C@H](O)[C@@](C)(C(=O)O1)[C@H]2[C@@H]3C(=O)O
inactive: [1] > 92 µM | [2] > 92 µM | [3] > 92 µM | [4] > 92 µM | [5] > 92 µM | [6] > 92 µM

CC(C)C[C@H](NC(=O)[C@@H]1O[C@H]1C(=O)O)C(=O)NCCCCN=C(N)N
inactive: [7] | [8] | [9] | [10]

C[C@]1(C2CCCC2)Cc2cc(OCC(=O)O)c(Cl)c(Cl)c2C1=O
inactive: [7] | [8] | [9] | [10]

CCc1cccc2c3c([nH]c12)[C@@](CC)(CC(=O)O)OCC3
inactive: [7] | [8] | [9] | [10]

CCN1CCN(C(=O)N[C@@H](C(=O)N[C@@H]2C(=O)N3[C@@H]2SC(C)(C)[C@@H]3C(=O)O)c2ccccc2)C(=O)C1=O
inactive: [9] | [10]
